From PubChem BioAssay AID1964107 (National Center for Advancing Translational Sciences (NCATS), 2024)
The campaign covered roughly 31,000 compounds. About 360 (1.2%) were called active. Entries that show only a call come without a potency. Roughly 8% stayed inconclusive and do not appear here. Calls follow the shape of the full dose curve. The sample as a whole holds a higher share of actives than the screen did.

Molecular target: Polyprotein P1234 (Chikungunya virus (strain S27-African prototype)) (UniProt Q8JUX6)
Sequence (Q8JUX6 whole entry, looked up): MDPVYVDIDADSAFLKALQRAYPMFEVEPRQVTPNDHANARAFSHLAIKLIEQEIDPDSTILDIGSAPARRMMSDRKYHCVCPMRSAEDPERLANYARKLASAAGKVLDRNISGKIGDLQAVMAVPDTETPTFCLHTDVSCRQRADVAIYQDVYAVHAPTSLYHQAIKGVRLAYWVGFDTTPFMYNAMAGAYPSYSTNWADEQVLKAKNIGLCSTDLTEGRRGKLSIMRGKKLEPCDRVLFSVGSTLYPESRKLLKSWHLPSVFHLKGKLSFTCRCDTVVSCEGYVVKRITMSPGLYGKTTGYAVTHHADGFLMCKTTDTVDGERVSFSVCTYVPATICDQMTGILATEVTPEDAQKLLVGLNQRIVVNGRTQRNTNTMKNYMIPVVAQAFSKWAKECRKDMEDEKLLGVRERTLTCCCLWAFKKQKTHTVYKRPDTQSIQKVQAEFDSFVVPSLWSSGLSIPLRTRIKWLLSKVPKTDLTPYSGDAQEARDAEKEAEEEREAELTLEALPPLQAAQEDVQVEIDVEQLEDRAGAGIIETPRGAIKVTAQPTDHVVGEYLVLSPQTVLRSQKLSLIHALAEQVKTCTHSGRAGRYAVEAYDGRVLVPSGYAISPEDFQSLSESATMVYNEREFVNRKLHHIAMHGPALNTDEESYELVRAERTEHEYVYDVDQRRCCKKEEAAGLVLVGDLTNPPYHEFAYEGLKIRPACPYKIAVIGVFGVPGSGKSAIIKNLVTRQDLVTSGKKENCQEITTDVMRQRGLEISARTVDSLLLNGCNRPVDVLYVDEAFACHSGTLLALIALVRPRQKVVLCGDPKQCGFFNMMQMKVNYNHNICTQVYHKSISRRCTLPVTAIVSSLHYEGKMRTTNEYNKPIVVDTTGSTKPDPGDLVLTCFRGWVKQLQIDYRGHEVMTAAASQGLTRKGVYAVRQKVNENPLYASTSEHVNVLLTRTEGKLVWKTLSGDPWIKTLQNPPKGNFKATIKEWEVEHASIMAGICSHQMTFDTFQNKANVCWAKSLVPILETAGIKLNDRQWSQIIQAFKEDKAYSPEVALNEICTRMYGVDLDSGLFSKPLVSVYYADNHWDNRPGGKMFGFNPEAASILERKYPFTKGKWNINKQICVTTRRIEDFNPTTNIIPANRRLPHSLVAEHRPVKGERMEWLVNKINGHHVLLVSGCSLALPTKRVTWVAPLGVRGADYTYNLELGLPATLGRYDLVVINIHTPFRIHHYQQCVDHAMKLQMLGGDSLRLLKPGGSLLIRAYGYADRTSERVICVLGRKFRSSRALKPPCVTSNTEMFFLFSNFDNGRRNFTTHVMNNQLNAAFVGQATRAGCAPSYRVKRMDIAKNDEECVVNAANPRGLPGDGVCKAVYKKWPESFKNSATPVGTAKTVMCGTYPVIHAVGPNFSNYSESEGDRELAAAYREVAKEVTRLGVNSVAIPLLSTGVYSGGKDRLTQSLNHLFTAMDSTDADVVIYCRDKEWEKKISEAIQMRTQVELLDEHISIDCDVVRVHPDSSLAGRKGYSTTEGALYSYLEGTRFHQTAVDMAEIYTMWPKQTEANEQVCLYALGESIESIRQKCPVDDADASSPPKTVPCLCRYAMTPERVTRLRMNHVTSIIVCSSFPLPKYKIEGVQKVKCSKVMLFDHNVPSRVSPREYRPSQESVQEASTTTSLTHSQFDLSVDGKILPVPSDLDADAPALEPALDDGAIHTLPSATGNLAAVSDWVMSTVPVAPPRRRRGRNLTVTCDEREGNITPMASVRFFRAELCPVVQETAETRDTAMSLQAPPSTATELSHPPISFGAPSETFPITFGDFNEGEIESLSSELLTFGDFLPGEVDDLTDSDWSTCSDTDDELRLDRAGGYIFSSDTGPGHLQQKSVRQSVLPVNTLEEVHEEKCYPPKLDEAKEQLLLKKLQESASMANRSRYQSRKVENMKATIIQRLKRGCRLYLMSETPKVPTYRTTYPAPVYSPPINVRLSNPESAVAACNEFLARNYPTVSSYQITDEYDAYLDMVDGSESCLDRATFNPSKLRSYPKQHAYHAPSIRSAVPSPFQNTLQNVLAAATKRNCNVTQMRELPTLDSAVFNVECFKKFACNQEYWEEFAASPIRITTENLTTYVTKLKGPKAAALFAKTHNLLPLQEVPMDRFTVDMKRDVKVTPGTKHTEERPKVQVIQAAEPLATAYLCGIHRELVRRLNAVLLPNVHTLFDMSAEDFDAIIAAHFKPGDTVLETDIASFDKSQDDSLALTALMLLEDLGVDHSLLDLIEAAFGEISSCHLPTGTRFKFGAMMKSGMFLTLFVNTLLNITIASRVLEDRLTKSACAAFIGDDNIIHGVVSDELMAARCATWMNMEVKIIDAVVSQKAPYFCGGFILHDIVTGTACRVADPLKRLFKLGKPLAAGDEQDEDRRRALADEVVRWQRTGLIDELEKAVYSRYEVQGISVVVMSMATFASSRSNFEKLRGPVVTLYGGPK
Experiment: Primary qHTS for inhibitors of NSP2Pro chikungunya virus (CHIKV); also: nearly all actives have a fitted effect of over 60% in size
Details: FRET peptide cleavage, fluorescence 1 h; series mostly up to 24.9 µM
Description: PI: Natalia J. Martinez Ph.D. National Center for Advancing Translational Sciences (NCATS), National Institute of Health (NIH), Rockville, Maryland Chikungunya virus (CHIKV) is a mosquito-borne RNA virus that has emerged as one of the most important global arboviral threats in the last decade. Although the first CHIKV vaccine has recently been FDA approved for use in healthy adults at increased risk, to date, there are no available antiviral drugs for CHIKV infection. CHIKV nsP2 protease plays a crucial role in the processing of the viral polypeptide precursor to release enzymes required for viral replication, thus making it a promising drug target for antiviral discovery. Here, we established a high-throughput pipeline to identify small molecule inhibitors of nsP2 proteolytic activity. The pipeline is composed of a suite of 1,536-well in vitro assays to support quantitative high-throughput (qHTS) screening campaigns. Specifically, we developed a fluorescence resonance energy transfer (FRET)-based assay using a fluorogenic peptide substrate encompassing an endogenous cleavage site and purified recombinant protease domain (nsP2pro). Using this assay, we interrogated ~37,000 small molecules, including those in drug repurposing libraries as well as chemically diverse and medicinal chemistry-friendly compounds. Hits were selected for follow-up validation against full-length nsP2 and an additional peptide. FRET-based 1,536-well assays for papain, hepatitis C virus NS3-4A, and human furin proteases were implemented to characterize compound selectivity. […] Novel compounds were identified to be potential nsP2 inhibitors and molecular docking analyses were performed to explain the binding mode of selected hits. In vitro antiviral activity was evaluated for a subset of compounds using a high-throughput CHIKV infection assay. To our knowledge, the pipeline presented here is unprecedented for CHIKV antiviral discovery research.
PROTOCOL TABLE (as described by Inglese J, Shamu CE and Guy RK. 2007) SEQUENCE No. (e.g., 1, 2, 3, etc.); […] (e.g., Cells, Incubation, Reagent, etc.); VALUE; DESCRIPTION. 1; Control / Compound; 20 nL; Echo 655 acoustic dispenser, Greiner 1536-well solid bottom black plate. 2; Enzyme; 4 uL; BioRAPTR FRD liquid dispenser (Beckman Coulter). 3; Incubation; 15 min; room temperature. 4; Reagent; 4 uL; 2.5 uM Peptide 2 substrate. 5; Incubation; 1 hr; room temperature. 6; Detection; Fluorescence; WiewLux microplate reader (PerkinElmer), 525 nm excitation, 598/25 nm emission. NOTES (numbers refer to sequence numbers above). 1. Briefly, 20 nL DMSO, positive control ZnAc (20nM final concentration), and test compounds were transferred into a 1,536-well solid bottom black plate (789176-F, Greiner One) via Echo 655 acoustic dispenser (Beckman Coulter). For primary screens, compounds were tested at 7 concentrations, 1:3 dilution points ranging from 25 uM to 34 nM. Follow-up confirmatory screens were carried out at 11 concentrations, 1:3 dilution points from 25 uM to 0.42 nM. 2. Four uL nsP2pro enzyme mix (150 nM final concentration) in 10 mM Tris-HCl pH 8.0 with 0.01% Tween 20 assay buffer was dispensed into the plate using a BioRAPTR FRD liquid dispenser (Beckman Coulter). 3. The plate was incubated at room temperature (protected from light) for 15 min 4. Four microliter of peptide 2 substrate (2.5 uM final concentration) in assay buffer was added to the plate. 5. After 1 hour, plates were immediately read on a ViewLux high-throughput CCD imager (Exposure = 10 sec, Gain = High, Speed = Slow, Binning = 2X). The above assay was also incorporated in the NCATS HTS facility41, which allowed for robotic liquid and compound dispensing, microplate handling, and fluorescence reading.. REFERENCE: Inglese J, Shamu CE and Guy RK, Reporting data from high throughput screening of small molecule libraries, Nature Chemical Biology, 2007, 3(8): 438-441. doi.org/10.1038/nchembio0807-438.
Potency is read from the fitted curve at half-maximal effect.

Row | SMILES | Potency
1 | Cc1nn(Cc2ccccc2Cl)c(C)c1CN(C)CC(O)COc1ccc(Cl)cc1 (centres undefined) | inactive
2 | O=C(Nc1ccc(O)c(-c2nc3ccccc3o2)c1)c1ccc(-c2cccc(Cl)c2)o1 | inactive
3 | CCOc1ccc(CNC(=O)c2ccc3nc(CC)c(CC)nc3c2)cc1OC | inactive
4 | O=C(Nc1ncc(Cc2ccc(C(F)(F)F)cc2)s1)c1ccc(-c2ccc([N+](=O)[O-])cc2)o1 | inactive
5 | Cc1cccc(OCCCC(=O)Nc2sc3c(c2C(N)=O)CCC(C)C3)c1 (centres undefined) | inactive
6 | N#Cc1ccc(NCCNCC(=O)N2CCCC2C#N)nc1 (centres undefined) | inactive
7 | CC(Nc1ncnc2ccc(-c3ccc4c(c3)OCO4)cc12)c1ccco1 (centres undefined) | inactive
8 | Fc1cc(Nc2nc(-c3ccncc3)nc3ccccc23)ccc1N1CCCCC1 | inactive
9 | O=C(Nc1nc(-c2ccccc2)cs1)c1ccncc1NS(=O)(=O)c1ccc(-c2ccccc2)cc1 | inactive
10 | COc1cccc(CNCCSc2nnnn2C)c1OCc1ccccc1Cl | inactive
11 | COc1ccc2oc(=O)c(-c3cn4c(n3)sc3cc(OC)ccc34)cc2c1 | inactive
12 | COc1cc(OC)cc(C(=O)NCCc2csc3nc(-c4ccccc4F)nn23)c1 | inactive
13 | COc1ccccc1CNC(=O)CN1CCCC(CO)(CC2CC2)C1 (centres undefined) | inactive
14 | CC(C)Sc1oc(-c2cccs2)nc1S(=O)(=O)c1ccc(Cl)cc1 | inactive
15 | Cc1cn2nc(C(=O)NC3CCCC3)cc2c(N2CCSCC2)n1 | inactive
16 | Cn1nnnc1Sc1ncnc2scc(-c3ccccc3[N+](=O)[O-])c12 | inactive
17 | CC(=O)N1Cc2ccccc2CC2(CCN(Cc3ccc(O)cc3)CC2)C1 | inactive
18 | CCOc1ccc(NC(=O)Cn2nc3n(c2=O)CCN(Cc2ccccc2C)C3=O)cc1 | inactive
19 | COCCCN1CCC(NC(=O)c2cc(Cl)c(N)c3c2OCC3)CC1 | inactive
20 | O=C(Cc1ccccc1)Nc1sc2c(c1C(=O)Nc1ccc(Br)cc1)CCC2 | inactive

Row | SMILES | Potency
21 | C[C@H]1CC[C@@H]2N(C1)C[C@@H]1[C@H]([C@@H](O)[C@H](O)[C@]3(O)[C@H]1C[C@@]14OC5(O)[C@@H](C[C@@H](O)[C@@H]31)[C@]4(C)CC[C@@H]5O)[C@]2(C)O | inactive
22 | CCc1ccc(C(=O)CC2(O)C(=O)N(CCc3ccccc3)c3ccc(Br)cc32)cc1 (centres undefined) | inactive
23 | CCOC(=O)c1cc2c(=O)n3ccccc3nc2n(CCCOC)c1=NC(=O)C(C)Oc1ccccc1 (centres undefined) | inactive
24 | COc1ccc(OC)c(NC(=O)CSC2=Nc3ccccc3C3=NC(CC(=O)NCCc4ccccc4)C(=O)N23)c1 (centres undefined) | inactive
25 | O=C(c1cccc(F)c1)N1CCCC(CN2CCOCC2)CC1 (centres undefined) | inactive
26 | O=C(Nc1ncc(Cc2ccc(C(F)(F)F)cc2)s1)c1cnc(-c2ccccc2)o1 | inactive
27 | O=C(N[C@@H]1CCOC[C@H]1OCCO)c1ccc2c(c1)ncn2CCO | inactive
28 | CC(C)(O)c1ccc2c(c1)C(=O)CC1[C@](C)(CO)CCC[C@]21C (some centres undefined) | inactive
29 | COc1cccc(-n2ccn(CC(=O)NCc3ccc(C)cc3)c(=O)c2=O)c1 | inactive
30 | COc1ccc(Cl)cc1S(=O)(=O)N1CCC(c2ccncc2)CC1 | inactive
31 | COc1ccc(N2Cc3cccc(C(=O)O)c3C2=O)cc1OC | inactive
32 | O=C(CC1N=C2c3ccccc3N=C(SCc3cccc(Cl)c3)N2C1=O)NCc1ccc2c(c1)OCO2 (centres undefined) | inactive
33 | COc1ccccc1-c1nnc2n1N=C(c1ccc(OC(F)F)c(OCC3CC3)c1)CS2 | inactive
34 | CCC(C)C(=O)O[C@H]1[C@@H](OC(=O)c2ccoc2)C[C@](C)(O)[C@]23OC(C)(C)[C@H](C[C@H](OC(=O)c4ccoc4)[C@]12COC(C)=O)[C@H]3OC(C)=O (some centres undefined) | inactive
35 | CCOC(=O)C1CCCN(CC(=O)Nc2cc(C)c3c(=O)oc4ccccc4c3n2)C1 (centres undefined) | inactive
36 | CN(Cc1ccccc1)C(=O)c1cn(C)c2ccc(S(=O)(=O)N(C)C3CCCCC3)cc2c1=O | inactive
37 | COc1cccc(Nc2ccc(N3CCN(C(C)=O)CC3)cc2)c1OC | inactive
38 | CCOCCOC1CCN(S(=O)(=O)c2ccc(OC)cc2)CC1 | inactive
39 | CCC(=O)N1CCc2cc(S(=O)(=O)NC(Cc3ccccc3)C(=O)NCc3ccc(C)cc3)ccc21 (centres undefined) | inactive
40 | COCCNc1ncnc2c1c(-c1ccccc1)cn2-c1ccc(C)c(Cl)c1 | inactive

Row | SMILES | Potency
41 | CC12CCC(O)CC1=CCC1C2CCC2(C)C(c3cccnc3)=CCC12 (centres undefined) | inactive
42 | C[C@@H]1[C@H](O)[C@@H]2OC(=O)C3=C2[C@H](CCC3)[C@@]12C[C@@H](c1ccoc1)OC2=O | 5.44 µM (active)
43 | CCOc1ccc(NC(=O)c2c(NC(=O)Cc3ccccc3)sc3c2CCCCC3)cc1 | 8.91 µM (active)
44 | COc1ccc(NC(=O)CSc2nnc(-c3nnn(-c4ccc(F)cc4)c3C)o2)cc1 | inactive
45 | CCC(=O)N1CCc2cc(Br)cc(S(=O)(=O)CCC(=O)NCc3ccccc3OC)c21 | inactive
46 | CC(NC(=O)c1cc(Sc2ccc(F)cc2F)nc2ccccc12)c1ccccc1 (centres undefined) | inactive
47 | CC(C)c1nccn1CCCNc1nc(-c2ccncc2)nc2c1cnn2C | inactive
48 | O=S(=O)(NCCc1noc(-c2ccccc2)n1)c1ccc2c(c1)OCCO2 | inactive
49 | CC(=O)c1ccc(NS(=O)(=O)c2ccc(-c3cc(C)no3)s2)cc1 | inactive
50 | CCC(=O)N1N=C(c2ccc(OC)cc2)CC1c1cn(-c2ccccc2)nc1-c1cccs1 (centres undefined) | inactive
51 | OCC1(CCCc2ccccc2)CCCNC1 (centres undefined) | inactive
52 | O=[S+]([O-])(c1ccc2c(c1)OCCO2)N1CCN([S+](=O)([O-])c2c(Cl)cc(Cl)cc2Br)CC1 | inactive
53 | COc1ccc(C2=NS(=O)(=O)N(C)C(C(=O)NC(C)c3ccccc3)=C2)cc1 (centres undefined) | inactive
54 | CCOC(=O)c1cccc(NC(=O)Cn2cnc3nc4c(cc3c2=O)CCCC4)c1 | inactive
55 | COc1ccc(-c2nc(S(=O)(=O)c3ccccc3)c(N3CCCCC3)o2)cc1 | 11.2 µM (active)
56 | COCc1nc(C2CC(N)C2)cc(N2CCC(Cn3cccn3)CC2)n1 (centres undefined) | inactive
57 | CCOCCCNC(=O)c1cc2c(=O)n3ccccc3nc2s1 | inactive
58 | O=C(NCc1ccc(Cl)cc1)c1cc(-c2ccc[nH]2)n[nH]1 | 8.91 µM (active)
59 | Cc1ccccc1-c1nc(NCc2ccc(-c3cccnc3)cc2)c2ccccc2n1 | inactive
